Measured values taken from publication PMC7862700, “An all-to-all approach to the identification of sequence-specific readers for epigenetic DNA modifications on cytosine”.

What was measured:
Assay in all cases: DAPPL (digital affinity profiling via proximity ligation, sequencing); 10 mM Tris-HCl pH 7.5, 50 mM NaCl, 1 mM DTT, 4% glycerol, room temperature, 30 min; GST-TFs on glutathione beads, 16-mer random dsDNA library, 0.1% formaldehyde crosslink after washing; high values mean tight binding
Conditions in all cases: protein: recombinant; tags: N-terminal GST; dsDNA, one strand shown
[1] = target: T1, FLI1 (Homo sapiens, UniProt Q01543 1-452)
T1 sequence: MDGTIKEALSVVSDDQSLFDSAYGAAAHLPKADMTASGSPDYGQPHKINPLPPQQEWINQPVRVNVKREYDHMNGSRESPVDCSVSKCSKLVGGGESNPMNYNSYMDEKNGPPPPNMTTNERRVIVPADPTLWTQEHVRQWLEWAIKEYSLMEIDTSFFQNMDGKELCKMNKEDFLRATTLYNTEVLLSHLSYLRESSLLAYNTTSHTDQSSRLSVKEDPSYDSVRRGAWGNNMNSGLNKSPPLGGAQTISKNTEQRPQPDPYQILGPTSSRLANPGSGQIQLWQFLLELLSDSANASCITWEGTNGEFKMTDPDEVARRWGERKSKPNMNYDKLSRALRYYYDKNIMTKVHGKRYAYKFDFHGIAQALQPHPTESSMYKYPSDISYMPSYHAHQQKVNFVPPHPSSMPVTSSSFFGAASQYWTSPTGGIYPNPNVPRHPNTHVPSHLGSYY
How it was run: (§1)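 Human transcription factors carrying a GST fusion were produced in yeast, bound to glutathione beads, tagged with DNA barcodes and pooled together with a tag-only sample. Each pool was held with 200 nmole of a random double-stranded 16-mer DNA library in Tris/NaCl/DTT/glycerol buffer for 30 min at room temperature, then washed, crosslinked in 0.1% formaldehyde, proximity-ligated with BsaI/T4 ligase (1 h, 37 °C), PCR-amplified and sequenced on an Illumina NextSeq500. Binding signal is the read frequency of each hexamer for a given factor divided by its frequency in the tag-only sample.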

[2] = target: T2, GABPA (Homo sapiens, UniProt Q06546 1-454)
T2 sequence: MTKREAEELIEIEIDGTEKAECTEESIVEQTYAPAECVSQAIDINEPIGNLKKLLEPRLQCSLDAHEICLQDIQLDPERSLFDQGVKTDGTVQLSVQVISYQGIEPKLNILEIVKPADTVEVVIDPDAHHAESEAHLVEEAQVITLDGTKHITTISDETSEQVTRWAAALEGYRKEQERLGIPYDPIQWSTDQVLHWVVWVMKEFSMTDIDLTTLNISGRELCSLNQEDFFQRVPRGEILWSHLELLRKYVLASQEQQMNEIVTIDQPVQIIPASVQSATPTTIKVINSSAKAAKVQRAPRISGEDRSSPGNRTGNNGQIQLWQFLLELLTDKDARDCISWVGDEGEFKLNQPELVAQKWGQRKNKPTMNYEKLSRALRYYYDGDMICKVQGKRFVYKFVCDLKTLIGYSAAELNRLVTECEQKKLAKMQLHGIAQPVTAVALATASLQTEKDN
How it was run: as §1

[3] = target: T3, ERG (Homo sapiens, UniProt P11308 1-479)
T3 sequence: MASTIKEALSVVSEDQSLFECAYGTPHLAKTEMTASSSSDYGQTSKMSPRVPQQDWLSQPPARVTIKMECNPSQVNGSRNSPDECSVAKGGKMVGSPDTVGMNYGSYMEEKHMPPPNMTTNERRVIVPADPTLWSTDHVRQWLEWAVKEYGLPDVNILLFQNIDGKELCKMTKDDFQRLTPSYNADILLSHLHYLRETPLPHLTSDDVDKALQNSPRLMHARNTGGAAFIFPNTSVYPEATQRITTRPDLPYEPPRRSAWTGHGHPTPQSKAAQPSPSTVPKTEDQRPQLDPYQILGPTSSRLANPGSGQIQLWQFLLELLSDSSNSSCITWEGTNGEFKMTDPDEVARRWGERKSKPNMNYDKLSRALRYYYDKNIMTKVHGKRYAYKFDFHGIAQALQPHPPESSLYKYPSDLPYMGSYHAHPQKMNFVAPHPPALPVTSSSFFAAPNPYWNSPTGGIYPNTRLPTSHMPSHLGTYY
How it was run: as §1

[4] = target: ELF1 (Homo sapiens, UniProt P32519 1-619)
Sequence of ELF1 (P32519 whole entry): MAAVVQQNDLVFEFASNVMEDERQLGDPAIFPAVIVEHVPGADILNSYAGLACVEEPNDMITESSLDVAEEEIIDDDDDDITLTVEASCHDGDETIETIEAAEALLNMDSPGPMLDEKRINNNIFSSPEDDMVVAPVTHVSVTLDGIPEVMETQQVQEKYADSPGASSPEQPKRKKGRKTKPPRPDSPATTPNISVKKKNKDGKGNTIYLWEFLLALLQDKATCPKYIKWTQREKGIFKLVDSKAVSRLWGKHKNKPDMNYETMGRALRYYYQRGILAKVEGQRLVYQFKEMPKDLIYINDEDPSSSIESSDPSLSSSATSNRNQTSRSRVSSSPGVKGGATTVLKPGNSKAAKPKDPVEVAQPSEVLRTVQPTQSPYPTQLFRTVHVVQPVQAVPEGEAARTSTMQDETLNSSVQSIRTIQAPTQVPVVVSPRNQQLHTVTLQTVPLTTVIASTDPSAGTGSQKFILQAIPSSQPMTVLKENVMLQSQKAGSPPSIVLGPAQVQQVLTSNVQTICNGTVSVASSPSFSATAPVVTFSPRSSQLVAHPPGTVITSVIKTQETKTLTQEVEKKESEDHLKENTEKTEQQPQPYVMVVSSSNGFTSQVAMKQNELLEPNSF
How it was run: as §1

[5] = target: T4, EHF (Homo sapiens, UniProt Q9NZC4 1-300)
T4 sequence: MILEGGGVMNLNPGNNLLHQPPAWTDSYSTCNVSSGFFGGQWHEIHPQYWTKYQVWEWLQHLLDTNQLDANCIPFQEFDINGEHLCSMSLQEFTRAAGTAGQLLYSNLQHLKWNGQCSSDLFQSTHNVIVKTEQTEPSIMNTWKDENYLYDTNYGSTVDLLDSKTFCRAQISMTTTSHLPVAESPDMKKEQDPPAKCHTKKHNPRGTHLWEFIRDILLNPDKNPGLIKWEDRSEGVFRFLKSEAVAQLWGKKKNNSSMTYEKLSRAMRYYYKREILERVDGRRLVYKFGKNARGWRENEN
How it was run: as §1

[6] = target: SPI1 (Homo sapiens, UniProt P17947 1-270)
How it was run: as §1

[7] = target: T5, ELK3 (Homo sapiens, UniProt P41970 1-407)
T5 sequence: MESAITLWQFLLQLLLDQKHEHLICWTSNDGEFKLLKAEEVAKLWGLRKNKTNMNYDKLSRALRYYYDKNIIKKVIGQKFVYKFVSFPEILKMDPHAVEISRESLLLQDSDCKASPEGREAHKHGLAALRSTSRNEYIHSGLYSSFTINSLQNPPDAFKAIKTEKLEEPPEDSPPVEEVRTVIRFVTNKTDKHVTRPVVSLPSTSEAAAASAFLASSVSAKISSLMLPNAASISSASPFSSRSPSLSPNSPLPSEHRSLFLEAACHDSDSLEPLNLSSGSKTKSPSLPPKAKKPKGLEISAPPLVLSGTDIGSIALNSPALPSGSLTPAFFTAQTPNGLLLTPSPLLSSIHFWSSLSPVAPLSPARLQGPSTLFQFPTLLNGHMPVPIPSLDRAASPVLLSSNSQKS
How it was run: as §1

[8] = target: ETV5 (Homo sapiens, UniProt P41161 1-510)
Sequence of ETV5 (P41161 whole entry): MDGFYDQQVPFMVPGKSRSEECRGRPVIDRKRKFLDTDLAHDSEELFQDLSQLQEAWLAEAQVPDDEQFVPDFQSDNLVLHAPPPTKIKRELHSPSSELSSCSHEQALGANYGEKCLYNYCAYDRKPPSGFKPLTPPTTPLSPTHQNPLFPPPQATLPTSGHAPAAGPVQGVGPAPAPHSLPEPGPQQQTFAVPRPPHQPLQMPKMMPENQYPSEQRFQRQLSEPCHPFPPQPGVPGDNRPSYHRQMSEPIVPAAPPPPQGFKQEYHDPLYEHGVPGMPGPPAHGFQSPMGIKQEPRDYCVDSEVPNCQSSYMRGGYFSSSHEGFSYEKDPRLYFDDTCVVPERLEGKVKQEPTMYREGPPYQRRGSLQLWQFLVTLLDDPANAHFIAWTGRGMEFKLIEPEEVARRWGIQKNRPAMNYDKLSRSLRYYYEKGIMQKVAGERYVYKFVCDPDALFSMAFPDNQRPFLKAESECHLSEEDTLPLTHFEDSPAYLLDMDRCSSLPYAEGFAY
How it was run: as §1

[9] = target: T6, SPIC (Homo sapiens, UniProt Q8N5J4 1-248)
T6 sequence: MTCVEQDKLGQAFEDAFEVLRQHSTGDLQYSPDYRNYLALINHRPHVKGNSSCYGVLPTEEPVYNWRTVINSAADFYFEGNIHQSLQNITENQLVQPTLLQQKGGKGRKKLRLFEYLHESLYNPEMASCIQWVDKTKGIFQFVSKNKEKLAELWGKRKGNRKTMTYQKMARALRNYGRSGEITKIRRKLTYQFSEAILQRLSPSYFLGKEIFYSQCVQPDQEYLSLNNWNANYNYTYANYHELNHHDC
How it was run: as §1

[10] = target: T7, ETS2 (Homo sapiens, UniProt P15036 1-469)
T7 sequence: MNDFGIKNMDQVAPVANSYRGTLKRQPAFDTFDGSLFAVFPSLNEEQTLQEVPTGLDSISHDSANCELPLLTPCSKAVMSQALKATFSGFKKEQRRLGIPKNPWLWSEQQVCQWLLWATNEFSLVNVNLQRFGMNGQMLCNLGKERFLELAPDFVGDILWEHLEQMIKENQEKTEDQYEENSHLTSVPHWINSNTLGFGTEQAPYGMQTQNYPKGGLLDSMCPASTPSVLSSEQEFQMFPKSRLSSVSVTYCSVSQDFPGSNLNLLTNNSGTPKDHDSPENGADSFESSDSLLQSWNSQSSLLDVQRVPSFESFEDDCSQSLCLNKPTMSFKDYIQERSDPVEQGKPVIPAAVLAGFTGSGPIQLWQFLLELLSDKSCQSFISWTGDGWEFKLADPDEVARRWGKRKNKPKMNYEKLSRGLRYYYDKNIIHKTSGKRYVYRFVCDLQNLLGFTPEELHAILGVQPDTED
How it was run: as §1

[11] = target: T8, SPDEF (Homo sapiens, UniProt O95238 1-335)
T8 sequence: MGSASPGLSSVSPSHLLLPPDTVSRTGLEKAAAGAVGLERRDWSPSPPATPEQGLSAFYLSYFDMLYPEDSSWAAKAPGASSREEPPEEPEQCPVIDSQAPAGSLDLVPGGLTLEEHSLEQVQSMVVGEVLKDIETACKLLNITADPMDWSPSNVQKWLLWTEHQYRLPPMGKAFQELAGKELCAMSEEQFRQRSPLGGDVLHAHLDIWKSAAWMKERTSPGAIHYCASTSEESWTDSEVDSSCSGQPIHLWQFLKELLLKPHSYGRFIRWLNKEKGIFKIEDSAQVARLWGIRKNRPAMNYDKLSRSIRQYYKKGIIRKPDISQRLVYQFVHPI
How it was run: as §1

[12] = target: T9, ETV3 (Homo sapiens, UniProt P41162-2 1-143)
T9 sequence: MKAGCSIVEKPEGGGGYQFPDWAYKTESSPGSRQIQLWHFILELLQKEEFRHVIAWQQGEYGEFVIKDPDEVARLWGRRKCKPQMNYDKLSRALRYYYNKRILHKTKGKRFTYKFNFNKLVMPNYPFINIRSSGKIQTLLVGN
How it was run: as §1

[13] = target: ETV6 (Homo sapiens, UniProt P41212 1-452)
Sequence of ETV6 (P41212 whole entry): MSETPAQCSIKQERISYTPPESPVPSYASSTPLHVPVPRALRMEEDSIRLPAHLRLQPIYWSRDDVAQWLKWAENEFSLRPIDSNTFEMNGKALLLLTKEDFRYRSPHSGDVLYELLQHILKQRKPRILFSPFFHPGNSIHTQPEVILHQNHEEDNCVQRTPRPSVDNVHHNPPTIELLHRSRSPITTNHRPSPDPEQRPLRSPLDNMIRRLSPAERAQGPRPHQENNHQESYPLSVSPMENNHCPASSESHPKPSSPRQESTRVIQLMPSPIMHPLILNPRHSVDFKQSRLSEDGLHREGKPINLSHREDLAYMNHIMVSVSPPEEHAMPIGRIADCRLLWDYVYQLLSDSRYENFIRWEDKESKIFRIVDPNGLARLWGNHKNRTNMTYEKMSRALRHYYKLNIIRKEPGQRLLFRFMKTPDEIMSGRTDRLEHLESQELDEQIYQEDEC
How it was run: as §1

[14] = target: T10, ERF (Homo sapiens, UniProt P50548 1-548)
T10 sequence: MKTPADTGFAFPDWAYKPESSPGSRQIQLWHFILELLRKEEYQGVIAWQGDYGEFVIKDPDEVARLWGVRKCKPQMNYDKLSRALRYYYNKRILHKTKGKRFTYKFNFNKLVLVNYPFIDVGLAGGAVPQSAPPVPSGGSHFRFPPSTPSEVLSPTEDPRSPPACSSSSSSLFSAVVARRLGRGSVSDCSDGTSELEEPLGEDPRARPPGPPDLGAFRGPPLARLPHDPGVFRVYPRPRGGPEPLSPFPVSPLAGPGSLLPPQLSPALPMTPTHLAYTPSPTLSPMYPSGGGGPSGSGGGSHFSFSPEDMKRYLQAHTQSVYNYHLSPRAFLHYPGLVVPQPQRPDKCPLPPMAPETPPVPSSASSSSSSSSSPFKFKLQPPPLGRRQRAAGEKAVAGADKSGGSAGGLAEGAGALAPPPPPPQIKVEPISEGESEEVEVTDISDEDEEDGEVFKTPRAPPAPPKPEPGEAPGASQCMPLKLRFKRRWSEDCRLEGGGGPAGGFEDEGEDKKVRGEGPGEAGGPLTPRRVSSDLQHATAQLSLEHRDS
How it was run: as §1

Sequence	binding signal [1]	binding signal [2]	binding signal [3]	binding signal [4]	binding signal [5]	binding signal [6]	binding signal [7]	binding signal [8]	binding signal [9]	binding signal [10]	binding signal [11]	binding signal [12]	binding signal [13]	binding signal [14]
GGTTAT	1.07 fold enrichment (6-mer frequency, TF over GST control)	1.03 fold enrichment (6-mer frequency, TF over GST control)	1.04 fold enrichment (6-mer frequency, TF over GST control)	1.01 fold enrichment (6-mer frequency, TF over GST control)	1.03 fold enrichment (6-mer frequency, TF over GST control)	1 fold enrichment (6-mer frequency, TF over GST control)	1.07 fold enrichment (6-mer frequency, TF over GST control)	1.09 fold enrichment (6-mer frequency, TF over GST control)	1.05 fold enrichment (6-mer frequency, TF over GST control)	1.04 fold enrichment (6-mer frequency, TF over GST control)	1.05 fold enrichment (6-mer frequency, TF over GST control)	1.05 fold enrichment (6-mer frequency, TF over GST control)	1.03 fold enrichment (6-mer frequency, TF over GST control)	–
TGGGTA	1.04 fold enrichment (6-mer frequency, TF over GST control)	1.05 fold enrichment (6-mer frequency, TF over GST control)	–	–	1.01 fold enrichment (6-mer frequency, TF over GST control)	–	1.12 fold enrichment (6-mer frequency, TF over GST control)	1.02 fold enrichment (6-mer frequency, TF over GST control)	1.03 fold enrichment (6-mer frequency, TF over GST control)	–	–	–	–	1.14 fold enrichment (6-mer frequency, TF over GST control)
